Measured values as given in ChEMBL document CHEMBL1157539, “Thousands of chemical starting points for antimalarial lead identification” (Nature, 2010).

Tests used:
Format in all cases: functional
[1] = tested on: Plasmodium falciparum; test: GSK_TCMDC: Inhibition of Plasmodium falciparum 3D7 in whole red blood cells, using parasite LDH activity as an index of growth. Test compounds present at 2uM
[2] = tested on: Plasmodium falciparum; test: GSK_TCMDC: Inhibition of Plasmodium falciparum Dd2 in whole red blood cells, using parasite LDH activity as an index of growth. Test compounds present at 2uM
[3] = tested on: HepG2; test: GSK_TCMDC: Percent inhibition of human HepG2 cell line. Test compounds present at 10uM.

Cc1ccccc1C1CCN(C2CCC(NC(=O)/C=C/c3ccc(C#N)cc3)CC2)CC1 (stereo not drawn)
Inhibition [1]: 87% | Inhibition [2]: 13% | Inhibition [3]: 39%

COc1cccc(C(=O)Nc2ccc(Oc3ccc(Cl)cc3)cc2)c1
Inhibition [1]: 92% | Inhibition [2]: 0% | Inhibition [3]: 33%

COc1ccc(CN2CCCN(Cc3cccc(NC(=O)c4ccc(Cl)c(Cl)c4)c3)CC2)cc1.O=C(O)C(F)(F)F
Inhibition [1]: 86% | Inhibition [2]: 19% | Inhibition [3]: 38%

COc1ccc(-c2cccc(NC(=O)c3cccc(Cl)c3)c2)cc1CN1CCNCC1.O=C(O)C(F)(F)F
Inhibition [1]: 100% | Inhibition [2]: 52% | Inhibition [3]: 29%

COc1ccc2ncc(F)c(CCN3CC[C@H](NCc4cc(C#N)c5c(c4)OCCO5)[C@H](O)C3)c2c1
Inhibition [1]: 96% | Inhibition [2]: 47% | Inhibition [3]: 51%

CN1CCN(c2ccnc3ccc(NC(=O)Cc4ccc(OCc5ccccc5)cc4)cc23)CC1
Inhibition [1]: 100% | Inhibition [2]: 89% | Inhibition [3]: 6%

O=c1cc(NCCCNCc2cc(C(F)(F)F)ccc2F)[nH]c2ccccc12
Inhibition [1]: 94% | Inhibition [2]: 43% | Inhibition [3]: 0%

COc1cccc(C(O)CNc2ccnc(Nc3cccc(-c4csc(C)n4)c3)n2)c1 (stereo not drawn)
Inhibition [1]: 99% | Inhibition [2]: 73% | Inhibition [3]: 38%

C=CCN1CCC(N(Cc2cccc(Oc3ccccc3)c2)C(=O)C(c2ccccc2)c2ccccc2)CC1
Inhibition [1]: 87% | Inhibition [2]: 79% | Inhibition [3]: 7%

CC(C)N(Cc1ccc(-c2ccc(C(F)(F)F)cc2)cc1)C(=O)Cn1c(CCc2cccc(F)c2F)cc(=O)c2ccc(CCCN3CCCCC3)cc21.O=C(O)C(O)C(O)C(=O)O
Inhibition [1]: 100% | Inhibition [2]: 82% | Inhibition [3]: 99%

Br.COc1ccc(CC(C)CON2C(N)=NC(N)=NC2(C)C)cc1 (stereo not drawn)
Inhibition [1]: 94% | Inhibition [2]: 96% | Inhibition [3]: 59%

Cc1ccc(S(=O)(=O)O)cc1.N=C(NCCc1c[nH]c2ccccc12)NCc1ccccc1Cl
Inhibition [1]: 83% | Inhibition [2]: 45% | Inhibition [3]: 16%

COc1ccc(C(=O)Nc2ccc3nc(N4CCCCC4)cc(C)c3c2)cc1OC
Inhibition [1]: 92% | Inhibition [2]: 7% | Inhibition [3]: 15%

Nc1nccc2ccc(Oc3ccncc3)cc12
Inhibition [1]: 91% | Inhibition [2]: 81% | Inhibition [3]: 0%

COC(=O)c1noc(C)c1I
Inhibition [1]: 99% | Inhibition [2]: 2% | Inhibition [3]: 5%

O=C(Nc1cc(Cl)ccc1Cl)N[C@H]1CCN(CCCCCNC(=O)C2CC2c2ccc(Cl)c(Cl)c2)C1 (stereo partly drawn)
Inhibition [1]: 97% | Inhibition [2]: 1% | Inhibition [3]: 49%

COc1ccc2[nH]c(C)cc(=NN=Cc3cccc(F)c3)c2c1
Inhibition [1]: 100% | Inhibition [2]: 100% | Inhibition [3]: 2%

Fc1ccc(-c2cncc(Nc3ccncc3)n2)cc1
Inhibition [1]: 88% | Inhibition [2]: 11% | Inhibition [3]: 8%

CCC(NC[C@@H](O)[C@H](Cc1ccccc1)NC(=O)c1cc(C2CCCC2)cc(N2CCCC2=O)c1)c1cccc(Cl)c1.Cl (stereo partly drawn)
Inhibition [1]: 100% | Inhibition [2]: 97% | Inhibition [3]: 7%

CS(=O)(=O)NCCCNCc1ccc(-c2ccc(-c3nc4cc(F)ccc4[nH]3)cc2)cc1.O=C(O)C(F)(F)F
Inhibition [1]: 100% | Inhibition [2]: 97% | Inhibition [3]: 17%

COc1cc(NC(=O)/C=C/c2ccccc2OC(F)(F)F)cc(OCCN2CCC(O)(c3ccccc3)CC2)c1.O=C(O)C(=O)O
Inhibition [1]: 100% | Inhibition [2]: 50% | Inhibition [3]: 61%

CC1(C)CN(CCC2CCC(NC(=O)/C=C/c3ccc(F)cc3F)CC2)Cc2ccc(C#N)cc21.Cl (stereo not drawn)
Inhibition [1]: 88% | Inhibition [2]: 77% | Inhibition [3]: 39%

CCN(CC)CCCNC(=O)/C(=C/C=C/c1cc2cc(Cl)c(Cl)cc2[nH]1)OC.Cl
Inhibition [1]: 84% | Inhibition [2]: 21% | Inhibition [3]: 38%

Cc1ccc(OC2CCN(CCCCC3(C)C(=O)Nc4ccccc43)CC2)cc1.Cl (stereo not drawn)
Inhibition [1]: 100% | Inhibition [2]: 2% | Inhibition [3]: 63%

Nc1c2ccccc2nc2ccc(-c3ccccc3)cc12
Inhibition [1]: 100% | Inhibition [2]: 99% | Inhibition [3]: 100%

CC(NC(=O)c1ccc(O)c(-c2ccc(Cl)c(Cl)c2)c1)C(=O)NCCN1CCCCC1 (stereo not drawn)
Inhibition [1]: 97% | Inhibition [2]: 3% | Inhibition [3]: 0%

Cl.NC(=O)c1cccc(Nc2nccc(Nc3ccc(Oc4cccc(Cl)c4)c(Cl)c3)n2)c1
Inhibition [1]: 93% | Inhibition [2]: 12% | Inhibition [3]: 0%

COc1ccc(CNCc2ccsc2)cc1-c1ccc(S(=O)(=O)NCCN2CCCC2)c(C)c1.O=C(O)C(F)(F)F
Inhibition [1]: 85% | Inhibition [2]: 43% | Inhibition [3]: 49%

O=[N+]([O-])c1cc(C(c2ccc(O)c([N+](=O)[O-])c2)C(Cl)(Cl)Cl)ccc1O
Inhibition [1]: 93% | Inhibition [2]: 98% | Inhibition [3]: 2%

CC(C)CCNc1nc(NCc2ccccc2)c2cc(O)ccc2n1
Inhibition [1]: 100% | Inhibition [2]: 92% | Inhibition [3]: 25%

CN(CCc1ccccn1)Cc1ccc(-c2ccc(-c3nc4ccccc4[nH]3)s2)cc1
Inhibition [1]: 100% | Inhibition [2]: 48% | Inhibition [3]: 29%

CC1(C)Cc2c(oc3ncn(CCn4cnc5oc6c(c5c4=N)CC(C)(C)SC6)c(=N)c23)CS1
Inhibition [1]: 98% | Inhibition [2]: 93% | Inhibition [3]: 0%

CSc1ccc(NC(=O)Nc2cc(C)nc3ccccc23)cc1Br
Inhibition [1]: 100% | Inhibition [2]: 66% | Inhibition [3]: 7%

O=C(CCc1c[nH]cn1)Nc1cccc(-c2ccc(-c3nc4ccccc4[nH]3)s2)c1
Inhibition [1]: 92% | Inhibition [2]: 37% | Inhibition [3]: 11%

Cc1noc(C)c1-c1ccc2c(Nc3cccc4c3-c3ccccc3C4=O)c(C(=O)NCc3ccccc3I)cnc2c1
Inhibition [1]: 99% | Inhibition [2]: 99% | Inhibition [3]: 27%

COc1cc2nc(N3CCN(C(=O)c4c(Cl)nsc4-c4ccccc4Cl)CC3)nc(N)c2cc1OC.O=C(O)C(F)(F)F
Inhibition [1]: 100% | Inhibition [2]: 100% | Inhibition [3]: 57%

Cl.O=c1cc(NCCCCNCc2ccc(Br)c(Br)c2)[nH]c2ccccc12
Inhibition [1]: 98% | Inhibition [2]: 14% | Inhibition [3]: 13%

CC(Oc1ccc(Cl)cc1)C(=O)NCCC1CCN(CCCCCNC(=O)/C=C/c2ccc(Cl)c(Cl)c2)CC1 (stereo not drawn)
Inhibition [1]: 89% | Inhibition [2]: 20% | Inhibition [3]: 48%

CCC(C)c1ccc(O)c(NC(=O)c2cncc(Br)c2)c1 (stereo not drawn)
Inhibition [1]: 100% | Inhibition [2]: 16% | Inhibition [3]: 0%

COc1ccc(Cl)cc1N1CCN(CCCNC(=O)c2ccc(-c3nc4cnccc4[nH]3)c(Br)c2)CC1
Inhibition [1]: 86% | Inhibition [2]: 15% | Inhibition [3]: 5%

COc1ccc2nccc([C@@H](O)CN3CCC(NC(=O)c4ccc(C5(C(F)(F)F)N=N5)cc4)CC3)c2c1
Inhibition [1]: 97% | Inhibition [2]: 41% | Inhibition [3]: 8%

CC(C)(CNCc1ccc(C(F)(F)F)cc1)c1nc(-c2ccnc(N)n2)c(-c2ccc(Cl)c(O)c2)[nH]1.Cl
Inhibition [1]: 100% | Inhibition [2]: 37% | Inhibition [3]: 32%

COc1ccc(Nc2nccc(NCCNC(=O)Nc3ccccc3F)n2)cc1
Inhibition [1]: 85% | Inhibition [2]: 4% | Inhibition [3]: 4%

CCN1CCN(c2cc(C)c3cc(NC(=O)c4cccc([N+](=O)[O-])c4)ccc3n2)CC1
Inhibition [1]: 99% | Inhibition [2]: 73% | Inhibition [3]: 74%

CCOC(=O)c1ccc(NC(=O)Nc2cccc(-c3ccc(-c4nc5cccc(C)c5[nH]4)s3)c2)cc1
Inhibition [1]: 100% | Inhibition [2]: 99% | Inhibition [3]: 44%

CN1CCC(NCc2ccc(-c3cccc(S(=O)(=O)NCc4ccccc4)c3)cc2)CC1.O=C(O)C(F)(F)F
Inhibition [1]: 100% | Inhibition [2]: 94% | Inhibition [3]: 72%

CC(C)(C)OC(=O)/C=C(\C(=O)OCc1ccc([N+](=O)[O-])cc1)c1csc(NC(c2ccccc2)(c2ccccc2)c2ccccc2)n1
Inhibition [1]: 96% | Inhibition [2]: 97% | Inhibition [3]: 2%

O=C(Nc1ccc(F)cc1F)NC1CCN(c2ccnc3cc(Cl)ccc23)C1.O=C(O)C(F)(F)F (stereo not drawn)
Inhibition [1]: 100% | Inhibition [2]: 82% | Inhibition [3]: 25%

O=C(O)C(F)(F)F.c1ccc(CNCc2cccc(-c3ccc(-c4nc5ccccc5[nH]4)s3)c2)cc1
Inhibition [1]: 95% | Inhibition [2]: 63% | Inhibition [3]: 8%

CN1CCC(N(C)C(=O)C=Cc2cn(-c3ccccc3)nc2-c2cc3ccccc3o2)CC1.Cl
Inhibition [1]: 92% | Inhibition [2]: 5% | Inhibition [3]: 38%

COc1ccccc1NC(=O)Nc1cccc(-c2cccc(-c3nc4cc(C(F)(F)F)ccc4[nH]3)c2)c1
Inhibition [1]: 100% | Inhibition [2]: 97% | Inhibition [3]: 21%

COCCNCC(O)Cn1c2ccc(Cl)cc2c2cc(Cl)ccc21 (stereo not drawn)
Inhibition [1]: 95% | Inhibition [2]: 74% | Inhibition [3]: 15%

Cc1ccccc1C1CCN(C2CCC(NC(=O)c3ccc(-c4cc(C(F)(F)F)nn4C)s3)CC2)CC1 (stereo not drawn)
Inhibition [1]: 98% | Inhibition [2]: 68% | Inhibition [3]: 42%

O=C(c1ccc(F)c2ccccc12)N1CCc2cc3nccc(N4CCN5CCC[C@H]5C4)c3cc21
Inhibition [1]: 90% | Inhibition [2]: 54% | Inhibition [3]: 0%

Cl.N=C(NCCCCC1CCCCC1)c1cccc(C(=N)NCCCCC2CCCCC2)n1
Inhibition [1]: 100% | Inhibition [2]: 19% | Inhibition [3]: 99%

CN(C)CCNC(=O)c1cc2c(-c3ccc(Cl)cc3)nn(C)c2s1
Inhibition [1]: 98% | Inhibition [2]: 81% | Inhibition [3]: 18%

COc1cc(Cc2cnc(N)nc2N)cc(OCCCCCCN2C(=O)c3ccccc3C2=O)c1OC
Inhibition [1]: 95% | Inhibition [2]: 3% | Inhibition [3]: 15%

O=C(Nc1cccnc1)c1cc(-c2cccnc2)nc2ccc(Cl)cc12
Inhibition [1]: 97% | Inhibition [2]: 50% | Inhibition [3]: 45%

COc1ccc(-c2cccc(NC(=O)c3cccc(Cl)c3)c2)cc1CN1CCC(O)CC1.O=C(O)C(F)(F)F
Inhibition [1]: 98% | Inhibition [2]: 16% | Inhibition [3]: 38%

Cc1cc(OCCCNc2nc(NCCc3ccc(O)cc3)nc(N3CCNCC3)n2)c(Cl)c(C)c1Cl.O=C(O)C(F)(F)F
Inhibition [1]: 99% | Inhibition [2]: 8% | Inhibition [3]: 54%

NCc1ccc(CNCc2cccc(-c3ccc(-c4nc5cc(C(F)(F)F)ccc5[nH]4)cc3)c2)cc1.O=C(O)C(F)(F)F
Inhibition [1]: 98% | Inhibition [2]: 90% | Inhibition [3]: 13%
